From PubChem BioAssay
In the library only some 19% were active in any assay of this set; here they are far more common.
DT40 TDP1 no CPT: qHTS for Inhibitors of human tyrosyl-DNA phosphodiesterase 1 (TDP1): qHTS in cells in absence of CPT; Potency, µM (top dose mostly 46.2 µM), without a hit: top-dose activity change, negative = growth inhibition, usual class: inhibitors; DT40 Tdp1-/- hTDP1 cells, no CPT, ATP luminescence, 48 h; actives 15% (n = 420,000); note: nearly all actives have a fitted effect of over 55% in size
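No-CPT arm: Tdp1-/-;hTDP1 DT40 cells (400/well) plus compounds, incubated ≥48 hr at 37 °C. Readout CellTiter-Glo luminescence.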
Gal4-VP16 FLuc: Gal4-VP16 reporter inhibition counter-screen; Potency, µM (highest dose often 53.6 µM), for inactives: at the highest dose activity, negative = inhibition, actives largely listed as inhibitors; actives 3.5% (n = 310,000); Drosophila S2 Gal4-VP16 UAS-luciferase, luminescence, 20 h;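 note: Gal4-VP16 expression switched on by copper sulfate through the metallothionein promoter; nearly all actives have a fitted effect of over 50% in size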
RORgamma inh: ROR gamma (mouse) transcription inhibition; actives 5.4% (n = 310,000); Potency, µM (series often up to 53.6 µM), for inactives: at the top dose activity change, negative = inhibition, most hits filed as inhibitors; Drosophila S2 Gal4-RORgamma UAS-luciferase reporter, 20 h; P51450; note: nearly all actives have a fitted effect of over 60% in size
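Using a luciferase readout, inhibitors were identified by reduced reporter activity in Drosophila cells coexpressing a copper-inducible Gal4–ROR gamma fusion and UAS-driven Photinus luciferase, incubated 20 hr after 700 uM copper sulfate.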
TDP1 block: inhibitors of human tyrosyl-DNA phosphodiesterase TDP1. Q9NUW8. recombinant TDP1, AlphaScreen DNA substrate cleavage. Potency, µM (titrated, usually from 130 µM), inactives show top-dose activity change, negative = inhibition, usual class: inhibitors. actives 0.28% (n = 350,000); note: nearly all actives have a fitted effect of over 40% in size
Target sequence (Q9NUW8 whole entry, looked up): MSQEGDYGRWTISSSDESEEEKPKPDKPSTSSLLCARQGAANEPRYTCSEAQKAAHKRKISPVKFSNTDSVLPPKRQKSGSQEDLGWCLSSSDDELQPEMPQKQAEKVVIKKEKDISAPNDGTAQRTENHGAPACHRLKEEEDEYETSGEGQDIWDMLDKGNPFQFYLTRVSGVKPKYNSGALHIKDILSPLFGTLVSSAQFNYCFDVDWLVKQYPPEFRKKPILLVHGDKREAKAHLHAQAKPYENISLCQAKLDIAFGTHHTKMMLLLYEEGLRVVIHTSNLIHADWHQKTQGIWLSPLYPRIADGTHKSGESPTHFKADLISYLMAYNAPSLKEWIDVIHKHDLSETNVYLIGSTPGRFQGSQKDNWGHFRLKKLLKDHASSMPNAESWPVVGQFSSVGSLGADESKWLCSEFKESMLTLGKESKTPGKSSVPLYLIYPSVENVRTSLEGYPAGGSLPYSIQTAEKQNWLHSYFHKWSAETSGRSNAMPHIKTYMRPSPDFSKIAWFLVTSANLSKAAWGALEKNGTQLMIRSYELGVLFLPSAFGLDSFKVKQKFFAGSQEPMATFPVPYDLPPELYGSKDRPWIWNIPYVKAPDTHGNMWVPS
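Steps: enzyme plus compound, 15 min RT; add biotin/phosphotyrosine-FITC oligonucleotide (15 nM final), react 5 min; add donor/acceptor beads (10 ug/ml final), 10 min; read AlphaScreen. Tdp1 at 1 nM final.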
DT40 TDP1 CPT: growth inhibition of DT40 Tdp1-/-;hTDP1 cells with camptothecin (screen for TDP1 inhibitors) | chicken DT40 Tdp1-/-;hTDP1 cells + 20 nM CPT, ATP luminescence, 48 h | Potency, µM (titrated, usually from 46.2 µM), for the others: at the highest dose activity change, negative = growth inhibition, usual class: inhibitors | actives 12% (n = 420,000) | AID 686979; note: nearly all actives have a fitted effect of over 55% in size
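Chicken DT40 Tdp1-/- cells complemented with human TDP1, 400 cells/well, exposed to compounds plus 20 nM camptothecin for at least 48 h at 37 C; viability read as ATP content by CellTiter-Glo luminescence.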
Active calls of the source: *; ! = not confirmed by another sample; [ ] = remark or other dose. Calls come from the whole dose curve; as a rule, active = well fitted curve in the direction sought with a large enough effect; inconclusive = small, poorly fitted or top-dose-only effect, or another doubt; inactive = no such curve, though single readings can be large; an effect the other way counts as inactive or inconclusive. % is set by controls: 0 for no effect and ±100 for the full control effect; potency is the fitted concentration of half-maximal effect.

O=C(NC(=S)Nc1cccc2cccnc12)c1cccs1 was read as DT40 TDP1 no CPT -21.2%, Gal4-VP16 FLuc -5.1%, RORgamma inh -0.9%, TDP1 block 2.8% and DT40 TDP1 CPT inconclusive.
For O=C(N/N=C/c1cc(Cl)cc([N+](=O)[O-])c1O)c1ccc2c(c1)OCO2 the results were DT40 TDP1 no CPT 9.2µM*, Gal4-VP16 FLuc 0.891µM*, RORgamma inh 0.794µM* and DT40 TDP1 CPT 16.4µM*.
`C=C1c2ccccc2O[C@H](C(=O)OCC)[C@@H]1C1CCCCC1` gave DT40 TDP1 no CPT inconclusive, TDP1 block -8.8%[56.1 µM] and DT40 TDP1 CPT inconclusive.
Screening CCOC(=O)C1=C(C)N=C2SC(C(=O)OC)=CC(=O)N2C1c1ccc(F)cc1 (stereo not given) returned DT40 TDP1 no CPT inconclusive, Gal4-VP16 FLuc -15.7%, RORgamma inh -21.0%, TDP1 block 9.3% and DT40 TDP1 CPT inconclusive.
Screening Cc1ccccc1CCNC(=O)c1ccc(NC(=O)N2CC(C)Sc3ccccc32)cc1 (stereo not given) returned DT40 TDP1 no CPT 7.31µM*, TDP1 block -5.1% and DT40 TDP1 CPT 18.4µM*.
`COc1ccc(NC(=O)/C=C/c2ccc(Br)o2)cn1` gave DT40 TDP1 no CPT -25.9%, Gal4-VP16 FLuc -10.3%, RORgamma inh 35.4%, TDP1 block 20µM* and DT40 TDP1 CPT -0.2%.
`O=c1c2cc(N3CCOCC3)ccc2[nH]c(=S)n1CC1CCCO1` (stereo not given) gave DT40 TDP1 no CPT inconclusive, Gal4-VP16 FLuc inconclusive, RORgamma inh inconclusive, TDP1 block 2.3% and DT40 TDP1 CPT -2.0%.
`Cc1cc(C)n(-c2nc3ccccc3nc2N2CCN(S(=O)(=O)c3cccc(C#N)c3)CC2)n1` gave DT40 TDP1 no CPT inconclusive, Gal4-VP16 FLuc -13.5%, RORgamma inh 21.5%, TDP1 block -4.1% and DT40 TDP1 CPT inconclusive.
For O=C(/C=C/c1ccccc1Cl)c1cccnc1 the results were DT40 TDP1 no CPT 16.4µM*, Gal4-VP16 FLuc inconclusive, RORgamma inh inconclusive, TDP1 block 4.6% and DT40 TDP1 CPT 7.31µM*.
O=C1NC(c2cccc3ccccc23)Nc2ccccc21 (stereo not given) was read as DT40 TDP1 no CPT 0.92µM* and DT40 TDP1 CPT 0.581µM*.
`Cc1cccc[n+]1CCCCCCCCCC[n+]1ccccc1C` gave DT40 TDP1 no CPT 3.3%, Gal4-VP16 FLuc -7.1%, RORgamma inh -6.7%, TDP1 block -6.0% and DT40 TDP1 CPT inconclusive.
Screening CCOC(=O)N1CCC(N(CCOC)C(=S)Nc2cccc(SC)c2)CC1 returned DT40 TDP1 no CPT -11.8%, Gal4-VP16 FLuc 4.0%[10 µM], RORgamma inh 20µM*, TDP1 block 2.6% and DT40 TDP1 CPT -23.9%.
`CCCN(C(=O)C1CCCN(c2ncnc3c2nc2n3CCCCC2)C1)c1ccc(F)cc1` (stereo not given) gave DT40 TDP1 no CPT 20.6µM*, Gal4-VP16 FLuc 11.8%, RORgamma inh 36.1%, TDP1 block 4.4% and DT40 TDP1 CPT 18.4µM*.
Cc1ccc(-n2c(SCC(=O)NCc3ccco3)nnc2-c2cccnc2)c(C)c1 was read as DT40 TDP1 no CPT -5.6%, Gal4-VP16 FLuc -2.5%, RORgamma inh 17.6%, TDP1 block 9.8% and DT40 TDP1 CPT inconclusive.
Screening OCCN(Cc1ccccc1)C(=S)NC1CCCCC1 returned DT40 TDP1 no CPT -20.7%, Gal4-VP16 FLuc -1.6%, RORgamma inh inconclusive, TDP1 block 0.0% and DT40 TDP1 CPT 1.0%.
`CC(CNC(=O)CCn1c(=O)c2cccn2c2ccc(F)cc21)c1ccccc1` (stereo not given) gave DT40 TDP1 no CPT inconclusive, Gal4-VP16 FLuc -16.8%, RORgamma inh 1.2%, TDP1 block 5.2% and DT40 TDP1 CPT 13µM*!.
CCOC(=O)C1CCN(Cc2nc3ccccc3c(=O)n2-c2ccc(OCC)cc2)CC1 was read as DT40 TDP1 no CPT inconclusive, Gal4-VP16 FLuc -0.3%, RORgamma inh 0.0%, TDP1 block 6.5% and DT40 TDP1 CPT inconclusive.
